Nox1 inh – human Nox1 inhibition; Q9Y5S8; HT29 cells, luminol chemiluminescence ROS; inhibition, % at 6.7 µM; 16,000 compounds, 0.81% hits; AID 1792
Target sequence (Q9Y5S8 whole entry, looked up): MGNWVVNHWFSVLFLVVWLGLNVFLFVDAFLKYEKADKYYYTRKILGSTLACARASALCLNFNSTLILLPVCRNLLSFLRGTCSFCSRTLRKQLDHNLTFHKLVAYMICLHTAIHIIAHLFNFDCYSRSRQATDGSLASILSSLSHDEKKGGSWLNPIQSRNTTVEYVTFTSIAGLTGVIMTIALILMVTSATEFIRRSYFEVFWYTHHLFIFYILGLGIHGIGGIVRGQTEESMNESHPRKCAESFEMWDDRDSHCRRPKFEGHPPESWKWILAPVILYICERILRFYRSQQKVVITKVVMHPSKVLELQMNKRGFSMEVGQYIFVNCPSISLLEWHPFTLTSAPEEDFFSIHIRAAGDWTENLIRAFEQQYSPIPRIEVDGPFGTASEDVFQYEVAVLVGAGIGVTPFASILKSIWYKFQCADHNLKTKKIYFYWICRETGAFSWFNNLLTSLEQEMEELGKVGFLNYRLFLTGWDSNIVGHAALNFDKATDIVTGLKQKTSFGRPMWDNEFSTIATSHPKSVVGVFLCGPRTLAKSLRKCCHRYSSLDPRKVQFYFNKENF
luminol inh ctr – luminol signal inhibition, Nox1 inhibitor counter-screen; inhibition, % at 6.7 µM; 16,000 compounds, 0.4% hits; AID 1823; HRP/luminol/H2O2 chemiluminescence counterscreen; further: reference of the scale not given here
NOTCH agonist – NOTCH pathway agonism; NOTCH signaling luciferase reporter cells, luminescence; activation, % at 2.5 µM; 15,000 compounds, 0.4% hits; in the data active means activation above about 2.2%
Of the large screens only hits and unclear results are named; the others gave an inactive call. Most compounds without a hit are left out; they make up all but 1.8% or so of the library. Unless noted, no stated cut-off is given here; in the data, active means inhibition above about 75%; inactive means the rest.

N#Cc1cc([N+](=O)[O-])ccc1Sc1nnc(N)s1	none
C=CCn1c(=O)n(-c2ccc(C)cc2)c(=O)c2cc(-c3ccccc3)sc21	none
O=S(=O)(NCc1csc2ccc(Cl)cc12)c1cccc2nonc12	none
Cc1cc(OCc2ccccc2)ccc1[N+](=O)[O-]	NOTCH agonist 2.5
O=C(N/N=C/c1cccs1)c1ccc2nonc2c1	none
N/C(CS(=O)(=O)c1ccc(F)cc1)=N\ONc1ccc(OC(F)(F)F)cc1	none
COC(=O)c1cscc1OC(=O)c1ccc(C(F)(F)F)cc1	none
COC(=O)c1cnc(SCc2ccc(C(C)(C)C)cc2)nc1N	none
N#Cc1cc(Cl)ccc1N1C(=O)C=CC1=O	none
CCOC(=O)COc1cccc([N+](=O)[O-])c1	NOTCH agonist 3.0
CCNc1cc(N)[n+](CC)c2n[nH]c(/N=C/c3cc(Cl)cc(Cl)c3O)c12	none
Nc1nc(NC2CCCCNC2=O)n[nH]1 (centres undefined)	Nox1 inh 92
CCOC(=O)Cc1c(C(=O)OCC)[nH]c(C)c1C(=O)OCc1ccccc1	NOTCH agonist 5.8
CNC(=S)NNC(=O)c1ccccn1	Nox1 inh 87 (no result: NOTCH agonist)
Nc1nnc(Sc2cc3c(cc2[N+](=O)[O-])C(=O)NC3=O)s1	Nox1 inh 76
C=CCn1c(C(C)Oc2ccc(Cl)cc2)n[nH]c1=S (centres undefined)	luminol inh ctr 94
CCCCC(=O)C(C#N)c1nc2ccccc2[nH]1 (centres undefined)	none
CC1CN(c2ccc(NC(=S)NN)cc2)CC(C)O1 (centres undefined)	Nox1 inh 102
Cc1nc(C(F)(F)F)c(C(=O)NNc2ncc(C(F)(F)F)cc2Cl)s1	Nox1 inh 85
CCOC(=O)CCc1ccc2c(c1)NC(c1ccc([N+](=O)[O-])s1)O2 (centres undefined)	Nox1 inh 82
Cn1c(CC#N)n[nH]c1=S	none
CCCS(=O)(=O)c1cnc(C)nc1N	none
Cc1noc(C)c1C(=O)N1CCN(c2ncc(C(F)(F)F)cc2Cl)CC1	none
CCOC(=O)C1CCN(c2ccc(C(C)=O)cc2NC(=S)Nc2cc(Cl)ccc2Cl)CC1	NOTCH agonist 5.9
Cc1nn(C(=O)Nc2ccccc2)c(C)c1Oc1ccc(Cl)cc1	none
O=C(NCc1ccco1)C1CCN(c2nccc(C(F)(F)F)n2)CC1	none
Cc1oc(-c2ccccc2)cc1C(=O)N1CCN(c2ncc(C(F)(F)F)cc2Cl)CC1	NOTCH agonist 2.3
COC(=O)c1cnc(NNC(=O)C(Cl)Cl)nc1C(F)(F)F	none
Cc1cc(C(=O)NN)ccc1[N+](=O)[O-]	none
O=C(Oc1cccc2[nH]ccc12)c1ccc(C(F)(F)F)cc1	Nox1 inh 80
COC(=O)c1c(C)[nH]c(C)c1-c1ccon1	none
O=C(Nc1ccc(Cl)cc1Cl)c1cc([N+](=O)[O-])cc2c1-c1ccc([N+](=O)[O-])cc1C2=O	Nox1 inh 101
O=C(Nc1ccc(N2CCCCC2)cc1)Nc1ccccc1OC(F)(F)F	Nox1 inh 80
CSc1cccc(NC(=S)Nc2cccc(SC)c2)c1	NOTCH agonist 2.5
CCOC(=O)c1ccc(N2CCOCC2)c(NC(=S)Nc2cccc(SC)c2)c1	none
O=C1c2ncccc2-c2cccnc21	none
O=C(NCCSCc1ccc2nonc2c1)c1ccc(Cl)cc1Cl	none
Cc1ncc(CSc2nccc(=O)[nH]2)c(CO)c1O	none
CC1CN(c2ccc(NC(=S)NCc3ccco3)cc2)CC(C)O1 (centres undefined)	none
Cc1nn(CCC#N)c(C)c1Sc1ncccn1	none
O=c1nc(Nc2ccc(OC(F)(F)F)cc2)oc2ccccc12	none
CCOC(=O)NS(=O)(=O)c1ccccc1Cl	none
O=C(NCCc1ccccc1)c1ccc2ncccc2c1	none
Cc1n[nH]c(C)c1Oc1ccc(Cl)cc1	none
Cc1cc(=O)n(CCO)c(=O)[nH]1	none
Cc1ncc(CSc2nc3ccc(C(F)(F)F)cc3[nH]2)c(CO)c1O	luminol inh ctr 88
O=c1c2cc([N+](=O)[O-])ccc2oc2ncccc12	NOTCH agonist 3.0
CSc1nc(C)nc(N)c1C#N	none
Cc1nnsc1C(=O)NNS(C)(=O)=O	none
CCOC(=O)CCc1ccc2c(c1)NC(c1cccc([N+](=O)[O-])c1)O2 (centres undefined)	Nox1 inh 96
CC(C)NC(=O)NC1CCCCNC1=O (centres undefined)	none
O=c1oc2ccc([N+](=O)[O-])cc2cc1-n1cccc1	none
CC(C)S(=O)(=O)c1c(SCC#N)sc(C#N)c1N	none
CC(=O)NNC(=O)c1ccccn1	none
O=c1[nH]c2ccsc2c(=O)n1CCO	Nox1 inh 84
Cc1nn(C(=O)c2ccccc2)c(C)c1Oc1ccc(Cl)cc1	NOTCH agonist 3.9
CCC(C)(C)OC(=O)c1cc([N+](=O)[O-])cc2c1-c1ccc([N+](=O)[O-])cc1C2=O	none
CCOC(=O)CCc1ccc(Oc2c([N+](=O)[O-])cc(C(F)(F)F)cc2[N+](=O)[O-])cc1	none (no result: NOTCH agonist)
O=C(NNc1cc(Cl)cc(Cl)c1)c1ccc(F)cc1F	luminol inh ctr 76
O=C(N/N=C/c1ccc(O)c(Cl)c1)c1sc2ccccc2c1Cl	none (no result: NOTCH agonist)
CCOC(=O)c1cc(-c2cccc([N+](=O)[O-])c2)oc1C	none
Cc1noc(C)c1-c1nc(CN2CCOCC2)no1	none
O=C(O)CCNC(=S)Nc1cccc(C(F)(F)F)c1	none
CCOC(=O)Cc1c(C)[nH]c(C(=O)OCC)c1CC(=O)OCC	none
Cc1ccc(OS(=O)(=O)c2cc(Br)c(Br)s2)c([N+](=O)[O-])n1	none
O=C1C=CC(=O)N1c1ccc(F)c(Cl)c1	none
O=C(NNC(=S)Nc1ccc2c(c1)OCCO2)c1ccco1	none
CC(=NCc1ccccc1)c1ccccc1O	none (no result: NOTCH agonist)
O=C(Nc1ccc(N2CCCCC2)cc1)c1cccs1	none
Cn1nc(NC(=O)c2ccc(CSc3ccc(Cl)cc3)o2)c2c(F)cccc21	none
O=C(NNC(=O)c1ccccc1[N+](=O)[O-])c1cc2c(s1)-c1ccccc1CC2	NOTCH agonist 2.4
COc1ccc(-c2[nH]ncc2/C=N/NC(=S)NC(C)(C)C)cc1	none
COc1nc(NNC(=O)NS(=O)(=O)c2ccccc2Cl)nc(OC)n1	Nox1 inh 78
O=C(CCC(=O)N1CCCC1)Nc1ccc(F)cc1	none
Cc1noc(C)c1C(=O)Oc1ccc(-c2n[nH]nc2C#N)cc1	none
O=C(NNc1ncc(C(F)(F)F)cc1Cl)NC(=O)c1ccccc1Cl	none
COC(=O)c1cnc(NNS(=O)(=O)c2ccc(Cl)cc2)nc1C(F)(F)F	Nox1 inh 98
CCOC(=O)COc1cccc(NC(=O)c2ccccc2Cl)c1	none
CCCc1c(OCCCCc2nnn(CCCC(=O)O)n2)ccc2c(=O)ccoc12	none
CSc1cccc(NC(=O)CN2CCN(CC(=O)Nc3cccc(SC)c3)CC2)c1	none
CC(=NCc1ccc2c(c1)OCO2)c1ccccc1O	NOTCH agonist 2.4
Cc1csc2c(NC(C)C)ncnc12	none
Cc1ccc(SC#N)c(N)n1	Nox1 inh 100
Cc1nnsc1C(=O)NCc1csc2ccc(Cl)cc12	none
CC(C)N=C(NC#N)NC(C)C	none
COc1ccc(OC(=O)c2ccc3ncccc3c2)cc1	Nox1 inh 92
O=C(O)/C=C/C(=O)NNC(=O)c1ccccc1[N+](=O)[O-]	none (no result: NOTCH agonist)
Cc1nc(C)c(-c2n[nH]c(=S)n2C)s1	luminol inh ctr 100
O=C(NNc1c(Cl)cncc1Cl)c1ccc(F)cc1F	none
CC(=O)NC1CCN(C(=S)Nc2cc(Cl)ccc2Cl)CC1	none

Compound activity deposited in PubChem by The Scripps Research Institute Molecular Screening Center.
